# From PubChem BioAssay AID488969 (Vanderbilt High Throughput Screening Facility, 2010)
# The full ranking holds about 110,000 compounds; the median of “z-score” is about -0.1, and the highest 2% start at about 2. The list comes from a sample in which the highest values are over-represented; it also holds similar structures and randomly drawn compounds. Active and inactive are the calls of the source.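 How the source made its calls: active means z-score in the third read window above 3 or below -3; inactive means the rest.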
# Target: Metabotropic glutamate receptor 8 (Rattus norvegicus) (UniProt P70579)
# Sequence (P70579 whole entry, looked up): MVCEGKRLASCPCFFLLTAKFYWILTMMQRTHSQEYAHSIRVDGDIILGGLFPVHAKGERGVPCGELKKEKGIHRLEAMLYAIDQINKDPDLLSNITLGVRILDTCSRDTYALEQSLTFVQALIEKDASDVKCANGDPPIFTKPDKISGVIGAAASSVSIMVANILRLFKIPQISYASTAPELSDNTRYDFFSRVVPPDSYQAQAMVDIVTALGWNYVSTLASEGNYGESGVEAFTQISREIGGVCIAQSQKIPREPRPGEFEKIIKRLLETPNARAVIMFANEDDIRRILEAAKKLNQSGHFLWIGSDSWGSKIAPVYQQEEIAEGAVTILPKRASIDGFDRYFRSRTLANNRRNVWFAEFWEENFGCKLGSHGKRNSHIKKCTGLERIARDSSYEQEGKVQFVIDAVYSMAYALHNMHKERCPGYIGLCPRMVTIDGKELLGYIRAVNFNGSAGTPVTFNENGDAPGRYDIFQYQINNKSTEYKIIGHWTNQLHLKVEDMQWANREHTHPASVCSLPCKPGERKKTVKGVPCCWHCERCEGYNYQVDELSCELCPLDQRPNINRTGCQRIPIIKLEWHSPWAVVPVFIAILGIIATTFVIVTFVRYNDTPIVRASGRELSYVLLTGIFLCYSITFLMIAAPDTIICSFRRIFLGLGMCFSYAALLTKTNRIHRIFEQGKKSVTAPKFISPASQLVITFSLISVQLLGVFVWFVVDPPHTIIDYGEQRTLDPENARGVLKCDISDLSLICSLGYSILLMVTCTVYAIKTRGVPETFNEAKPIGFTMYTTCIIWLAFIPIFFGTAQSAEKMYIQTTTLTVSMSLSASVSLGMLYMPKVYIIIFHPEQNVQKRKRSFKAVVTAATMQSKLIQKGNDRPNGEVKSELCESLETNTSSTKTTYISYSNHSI
# Assay: mGluR8 Gi/Go-coupled signaling modulation – cell-based, rat, thallium flux, HTS, primary screen (AID 488969)
# Settings: HEK293 rat mGluR8, GIRK (G protein-gated inwardly rectifying potassium channel) thallium flux, FluoZin2; at 10 µM; stronger effect = higher value; submaximal glutamate (EC20) added with thallium
row,Compound,z-score
1,Cc1cc(C)n2nc(SCC(=O)N3CCc4ccccc43)nc2n1,0.255
2,Cc1ccc(-n2nc3c(Cl)nnc(C)c3c2C)cc1,0.701
3,CCCCOc1ccc(-c2nc(/C=N/c3nccs3)c(O)o2)cc1,2.84
4,Cc1cccc(C(=O)CC(=O)c2cc(Cl)ccc2O)c1,4.14 (active)
5,CC(C)CCOP(=O)(c1ccccc1)c1ccccc1,-2.77
6,O=C(Nc1ccc(Br)cc1)c1ccc(N2C(=O)C3CC=CCC3C2=O)cc1 (configuration not stated),0.106
7,O=C(NCCCn1ccnc1)C(Cc1ccc([N+](=O)[O-])cc1)N1C(=O)c2ccccc2C1=O (configuration not stated),2.67
8,O=C(CCCn1c(=S)[nH]c2cc3c(cc2c1=O)OCO3)N1CCN(c2ccc(F)cc2)CC1,-0.237
9,FC(F)(F)c1ccccc1NC(=S)N1CCN(c2ncccn2)CC1,-0.0651
10,O=C(NC(=S)N1CCN(c2ccc(C(F)(F)F)cc2[N+](=O)[O-])CC1)c1cccs1,8.9 (active)
11,COC(=O)c1cc(=O)n(CCc2ccc(OC)c(OC)c2)c(=Nc2ccc(F)c(Cl)c2)s1,0.363
12,CCOC(=O)c1cc(-c2ccccc2)sc1NC(=O)c1ccc(OC)cc1,-0.199
13,CCOC(=O)c1c(NC(=O)c2ccco2)sc2c1CCCCC2,-0.506
14,Cn1c(=O)[nH]c(=O)c2c1nc(NCCCO)n2CCCc1ccccc1,0.0396
15,CCOC(=O)c1c(NC(=O)C2CCCO2)sc(C(N)=O)c1C (configuration not stated),-0.0328
16,CC(C)CC(=O)NCCCCc1ccccc1,-0.29
17,Cc1cccc(N2CCN(C(=O)Cn3cnc4c3c(=O)n(C)c(=O)n4C)CC2)c1C,-0.973
18,COc1cc2[nH]c(=O)n(CCCCCC(=O)N3CCN(c4ccccc4)CC3)c(=O)c2cc1OC,-0.317
19,O=C(Nc1nc2ccccc2s1)C1CC(=O)N(c2ccc(Br)cc2)C1 (configuration not stated),0.374
20,CCN(CC)CC(O)COc1ccc2c(c1)c(C(C)=O)c(C)n2-c1ccccc1 (configuration not stated),2.25
21,COC(=O)CSc1nnc(-c2cccnc2)n1-c1cccc(OC)c1,0.978
22,CC(=O)Oc1c(C(=O)c2nnc(C)o2)c(=O)n(C)c2ccccc12,-0.074
23,COc1cccc(-c2nnc(NC(=O)c3ccc(S(=O)(=O)N(CC(C)C)CC(C)C)cc3)o2)c1,-0.14

row,Compound,z-score
1,Cc1cccc(NC(=O)c2cccs2)n1,0.965
2,CC(C)c1nc2ccccn2c1NC1CCCCC1,0.45
3,COc1ccc(/C=N/NC(=O)C(=O)/C=C2\NC3(CCCC3)Cc3ccccc32)cc1,0.0973
4,Cc1cc(NC(=O)c2ccc(S(=O)(=O)N3CCCC3)cc2)nc2c1c(=O)oc1ccccc12,0.442
5,Nc1nnnn1/N=C/c1ccccc1OCc1ccccc1,-0.208
6,CN(C)CCCNCCNC(=O)/C=N\O,-0.494
7,O=C(O)C1CCCCC1C(=O)NCc1cn2ccccc2n1 (configuration not stated),-0.352
8,CC(=O)N1C(=O)c2cccc3cccc(c23)C(=O)N1C(C)=O,0.73
9,O=C(NC(=S)Nc1ccc(CN2CCOCC2)cc1)c1ccc([N+](=O)[O-])cc1,0.649
10,CCC(C)n1c(SCC(=O)NC(=O)Nc2ccc3c(c2)OCCO3)nc2ccccc2c1=O (configuration not stated),4.47 (active)
11,O=C(Nc1cc([N+](=O)[O-])ccc1F)c1cccs1,-0.0753
12,COC(=O)c1ccc2c(=O)n(CCO)c(=S)[nH]c2c1,0.000255
13,Cc1ccc(CNC(=O)COc2ccccc2-c2ccccc2)cc1,-0.0564
14,CC(C)Oc1cc(NC(=O)CS(=O)CC(=O)Nc2cccc(C(F)(F)F)c2)c(Cl)cc1Cl (configuration not stated),2.75
15,Cc1nccn1CC(O)COc1ccccc1 (configuration not stated),-0.0583
16,O=[N+]([O-])c1ccc(OCCN2CCCCCC2)cc1,0.121
17,Cc1ccc(C(=O)O/N=C/c2ccc3c(c2)OCO3)cc1,-0.102
18,CC(=O)Nc1ccc2nc(C)n(Cc3ccc(Cl)cc3)c(=O)c2c1,-0.376
19,C=CCN(CC=C)C(=S)NC(=O)c1ccc([N+](=O)[O-])cc1,4.84 (active)
20,Cn1c(=O)oc2cc(S(=O)(=O)N3CCC(C(=O)NCc4cccs4)CC3)ccc21,0.158
21,O=C(Nc1nnc(-c2cccs2)o1)c1cccc(F)c1,4.44 (active)
22,CCOC(=O)c1c(CN2CCOCC2)n(-c2ccccc2)c2cc(Br)c(O)c(CN(C)C)c12,-0.781
23,COc1ccc(CNC(=S)Nc2cccc(C)c2C)cc1,-0.341

row,Compound,z-score
1,O=C(CSc1nc(-c2ccc(F)cc2)cc(C(F)(F)F)n1)NCCN1CCOCC1,0.00416
2,CN1C2=C(C#N)C(c3ccccc3)(C(F)(F)F)NC(=O)N2c2ccccc21 (configuration not stated),-0.282
3,CCOC(=O)c1c(-c2ccccc2)[nH]c2ccc(O)cc12,-0.821
4,Cc1cccc(C)c1Oc1nc(-c2ccccc2)ncc1S(=O)(=O)c1ccccc1,-0.0101
5,COc1ccccc1N1CCN(S(=O)(=O)c2cccc3nsnc23)CC1,-0.393
6,CCn1cc(Br)c(C(=O)Nc2cccc(Cl)c2)n1,-0.412
7,COc1ccc(OC)c(S(=O)(=O)NCc2csc(-c3ccccc3)n2)c1,-0.245
8,CN(C)/C=N/C(=S)Nc1ccccc1F,0.0261
9,O=C(c1cnn2c(C(F)(F)F)cc(-c3ccc4c(c3)OCO4)nc12)N1CCCC1,-0.369
10,CCCN1CCC(NC(=O)Nc2ccc(F)cc2F)CC1,2.81
11,Cc1cccc2c(=O)cc(C)n(Cc3ccccc3)c12,-0.148
12,COc1cccc2sc(Nc3nc(-c4ccccn4)cs3)nc12,5.31 (active)
13,CCc1nnc(NS(=O)(=O)c2ccc(NC(=S)NC(=O)c3ccc(Br)cc3)cc2)s1,-1.21
14,O=C(N/N=C/c1ccc(O)cc1)/C(=C/c1ccccc1)CCO,-0.0513
15,Cc1nc2ccsc2c(=O)n1-c1ccc(Cl)cc1,-0.0701
16,COc1ccc(CCNC(=O)C2CCCN(Cc3nc(-c4cccc(Cl)c4)oc3C)C2)cc1OC (configuration not stated),1.07
17,Cc1cccc(NC(=S)NNC(=O)c2ccco2)c1,0.0496
18,CC1CCCCN1c1nnc(NC(=O)c2cc(-c3ccc(Br)cc3)on2)s1 (configuration not stated),-0.71
19,CC(C)CNC(=S)NNC(=O)c1ccco1,-0.0344
20,CCOC(=O)N1CCC(N2C(=O)c3ccccc3C2Nc2ccccc2)CC1 (configuration not stated),-0.126
21,CS(=O)(=O)N(CC(N)=O)c1ccc2c(c1)OCO2,-0.00195
22,COCCNS(=O)(=O)c1ccc(-c2ccc(C)cc2)cc1,-0.0903
23,O=[N+]([O-])c1ccc2c(c1)C(N1CCOCC1)/C(=C/COc1ccc3ccccc3c1Br)O2 (configuration not stated),-0.0823

row,Compound,z-score
1,CC(=O)Nc1cccc2c1C(=O)N(c1cccc(C)c1)C2=O,3.13 (active)
2,O=C(O)c1cc(=O)c2cc(Cl)ccc2o1,-0.147
3,Cc1ccc(S(=O)(=O)Nc2cccc3cccnc23)cc1,-0.731
4,CCCCN=Cc1sc2ccc(OCC)cc2c1O,-0.188
5,Cc1ccc(/C=N/n2c(COc3ccccc3)n[nH]c2=S)s1,3.29 (active)
6,COc1cccc(C2C(C#N)=C(N)Oc3c2oc(CO)cc3=O)c1 (configuration not stated),-1.28
7,CCOc1ccc(C(=O)C(c2ccccc2)N2CCOCC2)cc1 (configuration not stated),-0.418
8,COc1ccc2c(c1OC)C(=O)N1N=C(c3ccc(Br)cc3)CC21 (configuration not stated),-1.04
9,CCCC(=O)Nc1sc2c(c1C(=O)OC)C(C(=O)OC)CC2 (configuration not stated),-0.0731
10,CCOC(=O)Cc1cc(-c2ccc(O)cc2)nc2ccc3ccccc3c12,0.0725
11,CC1(C)CC(=O)N(CC(=O)NCc2ccccc2)c2ccccc2S1(=O)=O,-0.409
12,CCOc1ccc(C(=O)CN2CCN(S(=O)(=O)c3ccc(OC)cc3)CC2)cc1,-0.414
13,COCC(=O)Nc1ccc([N+](=O)[O-])cc1C,2.3
14,Cc1ccccc1NCc1ccc(O)c2ncccc12,0.65
15,Fc1ccc(NC(=S)N/N=C/c2ccc(F)c(F)c2)c(F)c1,13 (active)
16,Cc1ccc(C)c(NC(=S)c2ccc3ccccc3n2)c1,0.103
17,CC(C)OC(=O)c1cccnc1SCC(=O)N(C)c1ccccc1,-0.698
18,O=C(NCc1ccco1)c1ccc(S(=O)(=O)c2cccc(S(=O)(=O)N3CCOCC3)c2)cc1,0.0723
19,COc1ccccc1N1C(=O)CCC1(C#N)c1ccc(Br)cc1 (configuration not stated),-0.14
20,CC1(C)COC(c2cc([N+](=O)[O-])ccc2Cl)=N1,-0.41
21,Nc1c(C(O)(C(F)(F)F)C(F)(F)F)cc(C(O)(C(F)(F)F)C(F)(F)F)c2ccccc12,0.066
22,Fc1ccccc1CSc1nc2ncc(Br)cc2[nH]1,1.26
23,O=C(COc1ccccc1)N1CCc2ccccc21,-0.0743

row,Compound,z-score
1,O=C(NCCSc1c[nH]c2ccccc12)c1ccco1,3.57 (active)
2,Cc1ccc(NC(=O)CN2CCC(C(=O)c3ccc4c(c3)OCCO4)CC2)cc1,-0.152
3,O=C(CN1C(=O)NC2(CCc3ccccc32)C1=O)Nc1ccc(N2CCOCC2)cc1 (configuration not stated),-0.205
4,CC1CCCCC1NC(=O)CSCC(=O)O (configuration not stated),-0.0424
5,CCCOc1ccc(C(C(=O)OCCN(CC)CC)c2ccccc2)cc1 (configuration not stated),2.43
6,CNc1nc(OCC(F)(F)F)nc(N2CCN(C34CC5CC(CC(C5)C3)C4)CC2)n1,0.418
7,CN1C(=O)c2ccccc2N(C)C1c1cccs1 (configuration not stated),-1.51
8,Cc1c(C(=O)NC(=S)Nc2ccccc2N2CCCC2)cccc1[N+](=O)[O-],3.83 (active)
9,C=CCN(CC=C)C(=S)NC(=O)c1ccc(C)c(Br)c1,15.3 (active)
10,CCCOC(=O)c1ccc(NC(=O)c2ccc(Br)o2)cc1,-0.692
11,CN(/N=C/c1cccnc1)c1cnn(-c2ccc(F)c(Cl)c2)c(=O)c1Cl,-0.0102
12,Cc1ccc(C(=O)OCC(=O)NCc2ccco2)cc1,-0.195
13,O=C(NC1CC1)c1ccc(CSCc2cccc(F)c2)o1,4.11 (active)
14,CC(Oc1cccc(Cl)c1)C(=O)Nc1ccc([N+](=O)[O-])cn1 (configuration not stated),-0.576
15,COC(=O)Nc1cc(C)nc2ccccc12,0.301
16,COCc1nnc(NC(=O)C(C)C)s1,3.48 (active)
17,CCC1CCCCN1C(=O)CSc1nnc(-c2cccs2)o1 (configuration not stated),0.801
18,Cc1nn2c(CN(C(=O)COc3ccccc3)c3ccccc3)nnc2c2ccccc12,-0.835
19,O=C(NC(=S)Nc1ccc(N2CCOCC2)cc1)c1ccco1,3.46 (active)
20,CCc1cc(C(=O)NNC(=S)NCc2ccccc2)cs1,0.0336
